Measurements published in ChEMBL document CHEMBL4513146, “CO-ADD screening of Karazin Kharkiv National University (Ukraine) compounds”.
Potency and affinity values are given separately.

What was measured:
Klebsiella pneumoniae = conditions: Concentration 32 ug.mL-1;; ASSAY_TEST Inhibition of Bacterial Growth; detection method Absorption (OD600); MEDIA CAMHB; plate type 384well; NBS; CORNING #3640; time 18 hr
Candida albicans = conditions: Concentration 32 ug.mL-1; ASSAY_TEST Inhibition of Fungal Growth; detection method Absorption (OD530)
Cryptococcus neoformans = conditions: Concentration 32 ug.mL-1; ASSAY_TEST Inhibition of Fungal Growth; detection method Resazurin; Absorption (OD600-OD570); plate type 384well; NBS; CORNING #3640

Compound: CC(C)NC(=O)Cn1nc2n(Cc3ccco3)c(=O)c3sccc3n2c1=O
- Inhibition (Klebsiella pneumoniae): 9.3%
- Inhibition (Candida albicans): 0.87%
- Inhibition (Cryptococcus neoformans): -5.24%

Compound: Cc1cc(C)c(NC(=O)Cn2nc3c(N4CCN(c5ccccc5)CC4)nccn3c2=O)c(C)c1
- Inhibition (Klebsiella pneumoniae): 10.19%
- Inhibition (Candida albicans): 11.4%
- Inhibition (Cryptococcus neoformans): -7.74%

Compound: Cc1ccc(NC(=O)CSc2nc3ccccc3n3c(C)nnc23)cc1C
- Inhibition (Klebsiella pneumoniae): -6.18%
- Inhibition (Candida albicans): 44.31%
- Inhibition (Cryptococcus neoformans): -14.42%

Compound: CC(=O)c1ccc(NC(=O)Cn2c(=O)c3nnc(C(C)C)n3c3ccccc32)cc1
- Inhibition (Klebsiella pneumoniae): 9.51%
- Inhibition (Candida albicans): 0.56%
- Inhibition (Cryptococcus neoformans): -14.82%

Compound: CC(C)(C)NC(=O)Cn1nc2n(Cc3cccs3)c(=O)c3sccc3n2c1=O
- Inhibition (Klebsiella pneumoniae): 3.31%
- Inhibition (Candida albicans): -0.71%
- Inhibition (Cryptococcus neoformans): -8.9%

Compound: CCc1nnc2c(=O)n(CC(=O)Nc3cc(Cl)ccc3Cl)c3ccccc3n12
- Inhibition (Klebsiella pneumoniae): 6.11%
- Inhibition (Candida albicans): 2.89%
- Inhibition (Cryptococcus neoformans): -19.25%

Compound: Cc1ccc(-c2cc3c4nn(CC(=O)Nc5cccc(Br)c5)c(=O)n4ccn3n2)cc1
- Inhibition (Klebsiella pneumoniae): 10.81%
- Inhibition (Candida albicans): 6.28%
- Inhibition (Cryptococcus neoformans): -43.73%

Compound: O=C(Cn1nc2c(SCc3ccc(Cl)cc3)nccn2c1=O)Nc1ccccc1F
- Inhibition (Klebsiella pneumoniae): 4.91%
- Inhibition (Candida albicans): 1.79%
- Inhibition (Cryptococcus neoformans): -4.96%

Compound: CCOC(=O)c1ccccc1NC(=O)Cn1nc2ccc(C(=O)Nc3ccc(OC)cc3)cn2c1=O
- Inhibition (Klebsiella pneumoniae): -1.54%
- Inhibition (Candida albicans): 25.24%
- Inhibition (Cryptococcus neoformans): -9.29%

Compound: COc1cc(OC)c(NC(=O)Cn2nc3ccc(Sc4cccc(F)c4)nn3c2=O)cc1Cl
- Inhibition (Klebsiella pneumoniae): 2.02%
- Inhibition (Candida albicans): 6.91%
- Inhibition (Cryptococcus neoformans): -5.99%
